The values below come from paper PMC5540273 (PLoS ONE, 2017).

In one experiment the test system is T1, ERK8.
T1 construct: gene MAPK15

In another experiment the test system is T2, GRK3.
T2 construct: gene ADRBK2

The next experiment relates to T3, HASPIN.
T3 construct: gene GSG2
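Note: kd values determined as follow-up on hits from a single-replicate KINOMEscan panel screen.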

As a reminder, the Kd is the equilibrium constant for the complex coming apart. Regarding `Cn1cncc1-c1ccc2ncnc(Nc3ccc(OCc4ccccc4)cc3)c2c1` [GW320571], the Kd is more than 10000 nM in the experiment with EIF2AK1 and 41 nM in the experiment on ERBB2. Regarding `Nc1ncnc2[nH]c(-c3ccccc3)nc12` [AH5015], in the experiment on EIF2AK1, the dissociation constant Kd was more than 10000 nM. `COc1cc(Nc2nccc(N3CCC(NC(=O)Nc4cc(C)ccc4C)C3)n2)cc(OC)c1OC` (stereo not drawn) [GSK1379762] gave a dissociation constant (Kd) with EPHB6 of 1100 nM. That is a single-digit micromolar value. In the experiment with EPHB6, `COc1ccc(CNC(=O)NC2CCN(c3ccnc(Nc4cc(OC)c(OC)c(OC)c4)n3)C2)cc1` (stereo not drawn) [GSK1379748] had a dissociation constant Kd of 180 nM. Compared with the last molecule, the Kd is about 6.1-fold lower. On to `Cl.O=C(Nc1cccc(-c2nn3ncccc3c2-c2ccnc(Nc3cccnc3)n2)c1)c1c(F)cccc1F` [GSK312879], for which the Kd with ERBB2 stood at 29 nM; with ERBB4 it was 64 nM. For `Cl.NC(=O)c1cccc(Nc2nccc(Nc3ccc(Oc4cccc(Cl)c4)c(Cl)c3)n2)c1` [GW659008], binding in the experiment on ERBB3 was characterised by a dissociation constant (Kd) of 260 nM. `O=C(Nc1n[nH]c2nc(-c3nccs3)c(Br)cc12)C1CC1` [SB-742251] registered a Kd with ERK8 of 870 nM. `NC(=O)c1nnc2ccccc2c1N` gave a dissociation constant Kd in the experiment with FGFR3 of more than 10000 nM. Molecule `Cn1ccc2ncnc(Oc3ccc(NC(=O)Nc4ccccc4)cc3)c21` came in with a Kd with FLT1 of 350 nM. The same measure, in the same setting: then `O=C(Nc1ccccc1)Nc1cccc(Oc2ccc3nccn3n2)c1`, with 91 nM. In the experiment with FLT4, `COc1cccc(-c2cc(-c3c[nH]nc3-c3ccccn3)ccn2)c1` [GW680338] had a Kd of more than 10000 nM. For `O=C(O)COc1ncnc2cc(-c3ccc4[nH]ncc4c3)sc12`, the Kd with FRK and with FYN was more than 10000 nM throughout. As for `CC(=O)Nc1nc2cnc(Nc3cc(NC(=O)c4cccc(CCC#N)c4)ccc3C)nc2s1`, the equilibrium dissociation constant (Kd) in the experiment with FRK is more than 10000 nM. For `CC(C)(C)c1ccc(C(=O)Nc2cn3cc(Cl)ccc3n2)cc1`, the dissociation constant (Kd) in the experiment with FYN was more than 10000 nM. `Clc1cc(Cl)cc(Nc2ccnc(Nc3cc(Cl)cc(Cl)c3)n2)c1` [GSK175726]: the Kd in the experiment on GRK1 was more than 10000 nM.

In the experiment with GRK1, `CCCc1ccc(S(=O)(=O)NC2CCN(c3ccnc(Nc4ccc(F)cc4)n3)C2)cc1` (stereo not drawn) [GSK1379715] yielded a dissociation constant Kd of more than 10000 nM. Regarding `Cc1ccc(NC(=O)Nc2cc(C(C)(C)C)nn2-c2ccccc2)cc1` [GSK1014915], the Kd with GRK3 is more than 10000 nM.

For the molecule `O=C(Nc1ccc2c(c1)OCO2)NC1CCN(c2ccnc(Nc3ccc(F)cc3)n2)C1` (stereo not drawn) [GSK1379724], in the experiment with GRK3, the dissociation constant Kd is more than 10000 nM. For `O=C1NC(=O)C(N2CCc3ccccc32)=C1c1ccccc1Cl` [SB-373598], the equilibrium dissociation constant (Kd) in the experiment with HASPIN is more than 10000 nM. On to `Cc1csc(-c2nc(Nc3ccncc3)c3ccccc3n2)n1` [GW869640], for which the Kd with HASPIN was 77 nM. `Cc1nnc(-c2ccc3occ(-c4ccc(S(C)=O)cc4)c3c2)[nH]1` (stereo not drawn): in the experiment on HIPK2, the dissociation constant (Kd) came to 320 nM.
